Assay results reported in PubChem BioAssay AID1159580 (chemical genetic matrix, 2015).
In all, about 5,500 compounds went through this assay and about 2,000 (36%) were called active. Not shown: some 18% with an inconclusive outcome. No stated cut-off is given here; in the data, active means normalized growth mostly below about 0.91 (no sharp cut-off); inconclusive means no clear call, values can overlap the other calls; inactive means mostly above about 0.92. This is one part of the list.

Experiment: chemical genetic growth profiling, strain panel (AID 1159580);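 further: tested at 20 µM; growth read once vehicle control cultures reached saturation at 30 °C; 1 = growth at the plate median or of vehicle wells; lower values mean less growth of the strain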
Conditions: S. cerevisiae deletion strains, growth OD
[1] = locus YAL021C, strain ccr4, hits give low values
[2] = locus YAL026C, strain drs2, hits give low values
[3] = locus YAL030W, strain snc1, hits give low values
[4] = locus YBL061C, strain skt5, hits give low values
[5] = locus YBR009C, strain hhf1, hits give low values
[6] = locus YBR023C, strain chs3, hits give low values
[7] = locus YBR171W, strain sec66, hits give low values
[8] = locus YBR231C, strain swc5, hits give low values
[9] = locus YBR279W, strain paf1, hits give low values
[10] = locus YCL011C, strain gbp2, hits give low values
[11] = locus YCL016C, strain dcc1, hits give low values
[12] = locus YCL061C, strain MRC1, hits give low values
[13] = locus YCL069W, strain vba3, hits give low values
[14] = locus YCR088W, strain abp1, hits give low values
[15] = locus YDL005C, strain med2, hits give low values
[16] = locus YDL040C, strain nat1, hits give low values
[17] = locus YDR001C, strain nth1, hits give low values
[18] = locus YDR069C, strain doa4, hits give low values
[19] = locus YDR137W, strain rgp1, hits give low values
[20] = locus YDR159W, strain sac3, hits give low values
[21] = locus YDR297W, strain sur2, hits give low values
[22] = locus YDR334W, strain swr1, hits give low values
[23] = locus YDR335W, strain msn5, hits give low values
[24] = locus YDR392W, strain spt3, hits give low values
[25] = locus YEL003W, strain gim4, hits give low values
[26] = locus YEL037C, strain rad23, hits give low values
[27] = locus YEL061C, strain CIN8 (second series), hits give low values
[28] = locus YER015W, strain faa2, hits give low values
[29] = locus YER016W, strain bim1, hits give low values
[30] = locus YER111C, strain swi4, hits give low values
[31] = locus YER155C, strain BEM2 (second series), hits give low values
[32] = locus YFR010W, strain ubp6, hits give low values
[33] = locus YGL167C, strain pmr1, hits give low values
[34] = locus YGL173C, strain kem1, hits give low values
[35] = locus YGL227W, strain vid30, hits give low values
[36] = locus YGL240W, strain doc1, hits give low values
[37] = locus YGL253W, strain hxk2, hits give low values
[38] = locus YHR013C, strain ard1, hits give low values
[39] = locus YHR027C, strain rpn1, hits give low values
[40] = locus YHR142W, strain chs7, hits give low values
[41] = locus YJL092W, strain hpr5, hits give low values
[42] = locus YJL095W, strain BCK1 (second series), hits give low values
[43] = locus YJL115W, strain asf1, hits give low values
[44] = locus YJL129C, strain trk1, hits give low values
[45] = locus YJL154C, strain vps35, hits give low values
[46] = locus YJL164C, strain tpk1, hits give low values
[47] = locus YJL166W, strain qcr8, hits give low values
[48] = locus YJL187C, strain SWE1, hits give low values
[49] = locus YKL160W, strain elf1, hits give low values
[50] = locus YKR026C, strain gcn3, hits give low values
[51] = locus YKR091W, strain srl3, hits give low values
[52] = locus YLL001W, strain dnm1, hits give low values
[53] = locus YLL026W, hits give low values
[54] = locus YLL041C, strain sdh2, hits give low values
[55] = locus YLR027C, strain aat2, hits give low values
[56] = locus YLR221C, strain rsa3, hits give low values
[57] = locus YLR258W, strain gsy2, hits give low values
[58] = locus YLR262C, strain YPT6 (second series), hits give low values
[59] = locus YLR320W, strain mms22, hits give low values
[60] = locus YLR342W, strain FKS1, hits give low values
[61] = locus YLR357W, strain rsc2, hits give low values
[62] = locus YLR370C, strain arc18, hits give low values
[63] = locus YLR384C, strain iki3, hits give low values
[64] = locus YML120C, strain ndi1, hits give low values
[65] = locus YMR058W, strain fet3, hits give low values
[66] = locus YMR125W, strain sto1, hits give low values
[67] = locus YMR129W, hits give low values
[68] = locus YMR205C, strain PFK2, hits give low values
[69] = locus YMR231W, strain pep5, hits give low values
[70] = locus YNL071W, strain lat1, hits give low values
[71] = locus YNL209W, strain ssb2, hits give low values
[72] = locus YNL248C, strain rpa49, hits give low values
[73] = locus YNL322C, strain KRE1 (second series), hits give low values
[74] = locus YNR049C, strain mso1, hits give low values
[75] = locus YOR001W, strain rrp6, hits give low values
[76] = locus YOR070C, strain gyp1, hits give low values
[77] = locus YOR080W, strain dia2, hits give low values
[78] = locus YOR083W, strain WHI5, hits give low values
[79] = locus YOR106W, strain vam3, hits give low values
[80] = locus YOR265W, strain rbl2, hits give low values
[81] = locus YOR270C, strain vph1, hits give low values
[82] = locus YOR290C, strain snf2, hits give low values
[83] = locus YPL051W, strain arl3, hits give low values
[84] = locus YPL078C, strain atp4, hits give low values
[85] = locus YPL106C, strain sse1, hits give low values
[86] = locus YPL240C, strain hsp82, hits give low values

Measured: normalized growth

C#CCCCCCCCCCCCc1ccco1
active: [24] 0.603 | [31] 0.849 | [70] 0.877
inactive: [1] 1.02 | [2] 0.98 | [3] 0.997 | [4] 0.999 | [5] 0.954 | [6] 0.994 | [7] 0.997 | [8] 0.995 | [9] 1 | [10] 0.983 | [11] 0.999 | [12] 1 | [13] 0.995 | [14] 0.992 | [15] 0.991 | [16] 0.987 | [17] 0.99 | [18] 0.983 | [19] 0.993 | [20] 0.958 | locus YDR195W, strain ref2 0.99 | [21] 1 | [22] 0.999 | [23] 0.989 | [25] 1.01 | [26] 1.01 | [27] 1 | [28] 0.992 | [29] 0.988 | [30] 0.972 | [32] 0.996 | [33] 0.999 | [34] 0.989 | [35] 0.991 | [36] 0.995 | [37] 0.989 | [38] 0.869 | [39] 1 | [40] 0.971 | [41] 0.989 | [42] 0.997 | [43] 0.987 | [44] 0.968 | [45] 1.01 | [46] 0.973 | [47] 0.947 | [48] 1 | [49] 0.985 | [50] 0.964 | [51] 0.993 | [52] 0.981 | [53] 0.982 | [54] 1 | [55] 0.985 | [56] 0.975 | [57] 0.99 | [58] 0.917 | [59] 0.932 | [60] 0.989 | [61] 0.975 | [62] 0.998 | [63] 0.987 | [64] 1 | [65] 0.987 | [66] 0.958 | [67] 0.998 | [68] 0.938 | [69] 0.993 | [71] 0.998 | [72] 0.982 | [73] 0.983 | [74] 0.996 | [75] 1 | [76] 1.01 | [77] 0.993 | [78] 0.985 | [79] 0.949 | [80] 1 | [81] 0.962 | [82] 0.975 | [83] 0.988 | [84] 0.991 | [85] 1.04 | [86] 1

CCCCCCCCCCCCCc1ccco1
active: [5] 0.825 | [24] 0.266 | [31] 0.635 | [38] 0.699 | [46] 0.915 | [47] 0.835 | [56] 0.889 | [58] 0.816 | [59] 0.81 | [68] 0.841 | [70] 0.621
inactive: [1] 1.01 | [2] 0.976 | [3] 0.991 | [4] 0.979 | [6] 0.969 | [7] 0.991 | [8] 0.938 | [9] 0.947 | [10] 0.954 | [11] 0.973 | [12] 0.96 | [13] 0.989 | [14] 0.993 | [15] 0.988 | [16] 0.983 | [17] 0.989 | [18] 0.964 | [19] 0.886 | [20] 0.933 | locus YDR195W, strain ref2 0.973 | [21] 0.989 | [22] 0.987 | [23] 0.987 | [25] 0.953 | [26] 0.983 | [27] 0.976 | [28] 0.989 | [29] 0.978 | [30] 0.966 | [32] 0.96 | [33] 0.979 | [34] 0.968 | [35] 0.971 | [36] 0.936 | [37] 0.98 | [39] 0.992 | locus YHR030C, strain SLT2, hits give low values 0.951 | locus YHR079C, strain IRE1, hits give low values 0.937 | [40] 0.922 | [41] 0.988 | [42] 0.939 | locus YJL095W, strain BCK1, hits give low values 0.977 | [43] 0.99 | [44] 0.925 | [45] 0.991 | [48] 0.978 | locus YJR066W, strain TOR1, hits give low values 0.944 | [49] 0.931 | [50] 0.966 | [51] 0.989 | [52] 0.976 | [53] 0.949 | [54] 0.99 | [55] 0.939 | locus YLR113W, strain HOG1, hits give low values 0.939 | [57] 0.94 | [60] 0.986 | [61] 0.99 | [62] 0.989 | [63] 0.983 | [64] 0.959 | [65] 0.925 | [66] 0.934 | [67] 0.985 | [69] 0.985 | locus YNL183C, strain NPR1, hits give low values 0.908 | [71] 0.993 | [72] 0.999 | [73] 0.995 | [74] 0.989 | [75] 0.974 | [76] 0.944 | [77] 1 | [78] 0.96 | [79] 0.927 | locus YOR231W, strain MKK1, hits give low values 0.899 | [80] 0.981 | [81] 0.929 | [82] 0.913 | [83] 0.964 | [84] 0.947 | [85] 1.01 | [86] 0.991 | locus YPL256C, strain CLN2, hits give low values 0.91
